Assay outcomes as filed in PubChem.
Avidin bead fluor: avidin bead compound fluorescence profile | AID 1775 | fluorescence (KMESF) at 10 µM | Avidin beads, compound fluorescence 488/530 nm, flow cytometry; active compounds read high | hit rate 0.38% among 220,000; in the data active means fluorescence above about 47
RGS16-Gao: RGS16-Galphao interaction regulator (human). O15492+P09471. hit rate 0.38% among 220,000. binding response (% of control), % at 10 µM. bead-based flow cytometry RGS16-Galphao binding, fluorescence; actives lie on both sides. AID 1441;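 further: Galphao activated by GDP with aluminum fluoride before binding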
Target sequence (O15492 whole entry, looked up): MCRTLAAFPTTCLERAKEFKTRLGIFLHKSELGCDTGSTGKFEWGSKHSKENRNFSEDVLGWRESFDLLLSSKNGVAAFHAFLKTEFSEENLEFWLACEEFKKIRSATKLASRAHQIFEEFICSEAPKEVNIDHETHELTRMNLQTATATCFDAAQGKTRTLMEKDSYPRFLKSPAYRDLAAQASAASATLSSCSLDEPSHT
Target sequence (P09471 whole entry, looked up): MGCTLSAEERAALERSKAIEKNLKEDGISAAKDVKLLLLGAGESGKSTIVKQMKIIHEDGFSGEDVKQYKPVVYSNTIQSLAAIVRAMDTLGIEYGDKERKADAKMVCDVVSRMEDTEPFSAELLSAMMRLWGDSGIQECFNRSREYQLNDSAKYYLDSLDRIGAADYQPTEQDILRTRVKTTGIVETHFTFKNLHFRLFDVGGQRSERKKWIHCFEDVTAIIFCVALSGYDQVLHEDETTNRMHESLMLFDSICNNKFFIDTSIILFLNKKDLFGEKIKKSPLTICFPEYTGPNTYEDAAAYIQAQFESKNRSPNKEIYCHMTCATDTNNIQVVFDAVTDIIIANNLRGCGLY
RGS7-Gao: human RGS7-Galphao interaction regulation; hit rate 0.35% among 220,000; Multiplexed bead flow cytometry, RGS7-Galphao binding; actives lie on both sides; binding response (% of control), % at 10 µM; in the data active means binding response below about 49% or above about 150%; inconclusive means no clear call, values can overlap the other calls; inactive means in between;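 further: fluorescent Galphao held in activated GDP-AlF4 state binding bead-coupled RGS7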
Target sequence (P09471 whole entry, looked up): as above
RGS8-Gao: modulates binding of RGS8 to human Galphao; hit rate 0.34% among 220,000; AID 1423; multiplexed bead flow cytometry; actives lie on both sides; P09471; response (percent of control binding), % at 10 µM; in the data active means response below about 60% or above about 140%; inactive means in between;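 further: Galphao activated as the GDP aluminium fluoride complex binding bead-coupled RGS8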
GSH bead fluor: compound fluoresces at 488/530 nm on GSH beads. fluorescence (KMESF) at 10 µM. hit rate 0.25% among 190,000. AID 1776. GSH beads flow cytometry, compound fluorescence 488/530 nm; active compounds read high; in the data active means fluorescence above about 89;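 further: glutathione beads carrying GST-tagged Bcl family fusion proteins plus one bare bead set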
RGS4-Gao reg: human RGS4-Galphao interaction regulation; P09471; Multiplexed bead flow cytometry, RGS4-Galphao binding; actives lie on both sides; binding response (% of control), % at 10 µM; hit rate 0.33% among 220,000; AID 1415; in the data active means binding response below about 49% or above about 150%; inactive means in between;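 further: fluorescent Galphao activated with aluminum fluoride binding bead-coupled RGS4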
RGS-Gao: regulators of human RGS4-Galphao interaction; RGS4–Galpha-o binding response, % at 10 µM; shares compounds with RGS16-Gao; hit rate 99% among 1,600; multiplexed bead flow cytometry, RGS–Galpha-o binding; AID 1504;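 further: fluorescently labeled Galpha-o bound to GDP with aluminium fluoride binding biotinylated RGS beads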
Biotin-avidin: biotin-avidin bead binding disruption counter-screen. shares compounds with RGS16-Gao. streptavidin beads, fluorescein-biotin binding, flow cytometry. inhibition, % at 10 µM. 1,700 tested, under 10 active. AID 1783;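 active means inhibition above 50%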;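 further: median green fluorescence of gated singlet beads compared with DMSO control wells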
RGS8-Gao confirm: RGS8-Galphao interaction regulation, single point confirmation | shares compounds with RGS16-Gao | bead-based flow cytometry RGS8-Galphao binding, fluorescence; actives lie on both sides | binding response (% of control), % at 10 µM | hit rate 3% among 1,700 | AID 1836; in the data active means binding response below about 72% or above about 130%; inactive means in between;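 further: Galphao activated as GDP AlF4 complex before binding bead RGS8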
RGS7-Gao confirm: RGS7-Galphao interaction regulation, single point confirmation. shares compounds with RGS16-Gao. bead-based flow cytometry RGS7-Galphao binding; actives lie on both sides. response (percent of control binding), % at 10 µM. hit rate 7.8% among 1,700. AID 1837; in the data active means response below about 75% or above about 130%; inactive means in between;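 further: fluorescent Galphao activated with GDP and aluminum fluoride binding bead-coupled RGS7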
RGS16-Gao conf: confirmation of regulators of human RGS16-Galphao interaction; shares compounds with RGS16-Gao; bead-based flow cytometry, RGS16-Galphao binding; actives lie on both sides; response (% of control binding), % at 10 µM; hit rate 4% among 1,700; in the data active means response below about 74% or above about 130%; inactive means in between;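 further: Galphao activated as the GDP aluminium fluoride complex binding bead-coupled RGS16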
RGS4-Gao single: confirmation of regulators of human RGS4-Galphao interaction | AID 1840 | hit rate 4% among 1,700 | binding response (% of control), % at 10 µM | shares compounds with RGS16-Gao | RGS4-Galphao binding, multiplexed bead flow cytometry; actives lie on both sides; in the data active means binding response below about 74% or above about 130%; inactive means in between
RGS19-Gao conf: RGS19-Galphao interaction regulation, single point confirmation. shares compounds with RGS16-Gao. AID 1841. bead-based flow cytometry RGS19-Galphao binding; actives lie on both sides. hit rate 5% among 1,700. response (percent of control binding), % at 10 µM; in the data active means response below about 50% or above about 160%; inactive means in between
A number is an active result; . = inactive; ? = inconclusive; / = no result given; [ ] = another dose, or the depositor's remark. In the library only some 1.2% were active in any assay of this set; here they are far more common. Unless noted, how the calls were made is not given here.

SMILES | Avidin bead fluor | RGS16-Gao | RGS7-Gao | RGS8-Gao | GSH bead fluor | RGS4-Gao reg | Biotin-avidin | RGS8-Gao confirm | RGS7-Gao confirm | RGS16-Gao conf | RGS4-Gao single | RGS19-Gao conf | others
O=C(CSc1ccccc1)Nc1cc(S(=O)(=O)N2CCOCC2)ccc1N1CCOCC1 | . | 13 | ? | 15 | . | 22 | . | . | . | . | . | .
N#Cc1ccc(-c2ccc(OCC(=O)NCCCN3CCCC3=O)cc2)cc1 | . | . | ? | . | . | . | / | / | / | / | / | /
c1ccc(Cn2cnc3ccccc32)cc1 | . | . | 34 | 35 | . | 33 | . | . | . | . | . | .
OC(CN1CCOCC1)c1ccc(F)cc1 (stereo unspecified) | . | . | ? | . | . | . | / | / | / | / | / | /
CCCCCSc1nnc(-c2ccccc2NC(C)=O)c(=O)[nH]1 | . | . | . | . | . | . | / | / | / | / | / | /
Clc1ccc(OCc2noc(-c3ccsc3)n2)c(Cl)c1 | . | . | ? | . | / | . | / | / | / | / | / | /
COc1ccc(C=O)cc1COc1ccccc1F | . | . | . | . | . | . | / | / | / | / | / | /
CCCNC(=O)CN1C(=O)NC2(CCCc3cc(OC)ccc32)C1=O (stereo unspecified) | . | . | . | 147.8[activator] | . | . | / | / | / | / | / | / | RGS-Gao=108.3
O=C(/C=N/O)Nc1ccc2sc3ccccc3c2c1 | . | . | ? | . | / | . | / | / | / | / | / | /
CC1CCCC(NC(=O)COC(=O)c2sc3ccccc3c2Cl)C1C (stereo unspecified) | . | 0.2 | -6.9 | 9.4 | . | 4.5 | . | . | . | . | . | .
Cc1nn(CC(=O)N2CCc3ccccc3C2)c(C)c1[N+](=O)[O-] | . | . | . | . | . | . | / | / | / | / | / | /
CC1CCN(c2ccccc2N)CC1 | . | . | 152.8[activator] | . | . | 163.2[activator] | . | . | . | . | . | 48.4
COc1ccc(N=C(c2ccccc2)c2c(C)[nH]n(-c3ccccc3)c2=O)c(OC)c1 | . | . | ? | . | / | . | / | / | / | / | / | /
CCOC(=O)C1=C(C)N=C2SC(CC)C(=O)N2C1c1cccc(F)c1 (stereo unspecified) | / | / | / | / | . | / | . | . | . | . | . | .
CCOC(=O)C1CCCN(C(=O)CN2C(=O)/C(=C/c3ccc(OC)cc3)Oc3ccccc32)C1 (stereo unspecified) | . | . | . | . | . | . | / | / | / | / | / | /
CCOCCCNC(=O)/C(C#N)=C/c1ccc(-c2ccc(S(=O)(=O)N3CCOCC3)cc2)o1 | . | . | . | . | . | . | / | / | / | / | / | /
O=C(Cn1cc2c(n1)CCCCC2)Nc1ccccc1Br | . | 14 | ? | 28 | / | 25 | . | . | . | . | . | .
Cc1nn(-c2cc(Cl)ccc2Cl)c(C)c1C(=O)O | . | . | ? | . | . | . | / | / | / | / | / | /
Cc1ccc([N+](=O)[O-])cc1NC(=O)C(Sc1ccccc1)c1ccccc1 (stereo unspecified) | . | . | . | . | . | . | / | / | / | / | / | /
Cc1cccc(C(=O)NC2CC(C)(C)NC(C)(C)C2)c1 | 82 | . | 172[activator] | . | . | . | . | . | . | . | . | . | RGS-Gao=101
CC1=C(C(=O)OCC2CCCO2)C(c2ccsc2)C2=C(CC(C)(C)CC2=O)N1 (stereo unspecified) | . | . | . | . | . | . | / | / | / | / | / | /
C=CCOCCN(CC)CC | . | . | ? | . | / | . | / | / | / | / | / | /
CCOC(=O)C1(CCCc2ccccc2)CCN(C(=O)Cn2nc(C)nc2C)CC1 | . | . | ? | . | / | . | / | / | / | / | / | /
CCCCOCP(=O)(CCCC)COCCCC | . | . | 24.6 | 31.6 | . | 23.7 | . | . | . | . | . | .
Cc1nn(C)c(C(=O)N/N=C/c2cccc3ccccc23)c1Cl | . | . | 28 | 38 | . | 28 | . | . | . | . | . | .
SMILES | Avidin bead fluor | RGS16-Gao | RGS7-Gao | RGS8-Gao | GSH bead fluor | RGS4-Gao reg | Biotin-avidin | RGS8-Gao confirm | RGS7-Gao confirm | RGS16-Gao conf | RGS4-Gao single | RGS19-Gao conf | others
O=[N+]([O-])c1cc(Cl)cc(/C=N/Nc2nc3ccccc3s2)c1O | . | . | . | . | . | . | / | / | / | / | / | /
O=C(Nc1ccccc1)Nc1nccs1 | . | . | . | . | . | . | / | / | / | / | / | /
NC(=O)c1cc([N+](=O)[O-])ccc1NCCN1C(=O)c2ccccc2C1=O | . | . | . | . | . | . | / | / | / | / | / | /
O=C(CSC1c2ccccc2C(=O)N1c1ccccc1)N1CCOCC1 (stereo unspecified) | . | . | . | . | . | . | / | / | / | / | / | /
Cc1ccc(CN(c2ccc(C(=O)Nc3cccnc3)cc2)S(C)(=O)=O)cc1 | . | 4.8 | 16 | 32 | . | -2.8 | . | . | . | . | . | .
C#CCNC(=O)C1=C[C@@H](C(C)(C)C)C[C@@H](OCc2ccc(CO)cc2)O1 | . | 17 | 21 | 22 | . | 30 | . | . | . | . | . | .
Cc1ccc(S(=O)(=O)NCCc2nnc3ccc(SCC(=O)Nc4nc(C)cs4)nn23)cc1 | . | . | . | . | . | . | / | / | / | / | / | /
CCOc1ccc(CN2CCN(Cc3nc4c(s3)CCCC4)CC2CCO)cc1 (stereo unspecified) | . | . | . | . | . | . | / | / | / | / | / | /
NS(=O)(=O)c1ccc(CNC(=O)/C=C/c2ccco2)cc1 | . | . | ? | . | / | . | . | . | . | . | . | .
COCCNC(=O)C(=O)N/N=C(\C)CC(=O)Nc1cccc(C(F)(F)F)c1 | . | . | ? | . | / | . | / | / | / | / | / | /
O=C(C(=O)N1CCCc2ccccc21)N1CCCc2ccccc21 | . | 182.2[activator] | . | . | . | . | . | . | . | . | . | . | RGS-Gao=104.8
Cc1ccc(-c2nn[nH]n2)cc1 | / | / | / | / | . | / | . | . | . | . | . | .
Cc1c(NS(C)(=O)=O)cccc1-c1nc2cccnc2s1 | . | . | ? | . | / | . | / | / | / | / | / | /
CCOC(=O)C1=C(C)NC(C)=C(C(=O)OCCNC(=O)c2cccnc2)C1c1cccc([N+](=O)[O-])c1 (stereo unspecified) | . | 213[activator] | . | . | . | . | . | . | 70 | . | . | . | RGS-Gao=108
